This passage reports growth inhibition results from PubChem BioAssay (NCI).

About 79,000 compounds went through this panel and 15% of them were active in at least one assay; those are over-represented in the sample as a whole. Values without a mark were called inactive. Calls of active or inactive are those of the source. Cut-off read from the data, not from the text of the source: active = growth inhibition above about 70%; inactive = the rest.

The nature of assay [1]: NCI Yeast Anticancer Drug Screen. Data for the rad50 strain (AID 155).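 Note: 0% = growth of vehicle-only cultures of the same strain.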 To be noted: S. cerevisiae rad50 strain growth inhibition; at 50.0 µM; hits give high values. Put shortly:
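Relative growth inhibition (compound vs vehicle) was measured in yeast with a defined repair-gene alteration.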

Assay [2] can be described thus: NCI Yeast Anticancer Drug Screen. Data for the mec2-1 strain (AID 157). To be noted: S. cerevisiae mec2-1 strain, at 50.0 µM, hits give high values. Put shortly:
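Test agents were screened against the mec2-1 yeast strain, with defined DNA repair or cell cycle alteration. Growth was scored as inhibition against vehicle-only controls.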

Assay [3] in a line: NCI Yeast Anticancer Drug Screen. Data for the sgs1 mgt1 strain (AID 161).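 Note: 0% = growth of cultures given vehicle only.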 To be noted: S. cerevisiae sgs1 mgt1 strain, at 50.0 µM, hits give high values. Put shortly:
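Test agents were incubated with a DNA-repair-mutant yeast strain. Growth was then read and compared against vehicle-treated controls.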

A short description of assay [4]: NCI Yeast Anticancer Drug Screen. Data for the cln2 rad14 strain (AID 165).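 Note: 0% = growth equal to vehicle treated cultures.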 To be noted: S. cerevisiae cln2 rad14 strain, at 50.0 µM, hits give high values. Put shortly:
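Growth of compound-exposed yeast (cln2 rad14 genotype) measured and expressed as inhibition relative to vehicle.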

Assay [5] is described as follows: NCI Yeast Anticancer Drug Screen. Data for the bub3 strain (AID 167). Particulars: S. cerevisiae bub3 mutant strain, at 50.0 µM, hits give high values. Put shortly:
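Screening used yeast with an engineered genetic alteration affecting cell cycle control. Compound-exposed cultures were compared with vehicle cultures, and reduced growth was taken as inhibition.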

Assay [6] can be described thus: NCI Yeast Anticancer Drug Screen. Data for the mlh1 rad18 strain (AID 175). Particulars: S. cerevisiae mlh1 rad18 strain growth inhibition; at 50.0 µM; hits give high values. Put shortly: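 In this whole-cell yeast screen, a strain with altered DNA damage repair is challenged with compound, and its growth is measured against matched vehicle-treated controls.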

`O=C(Nc1cc2ccccc2cc1C(=O)O)Nc1cccc2ccccc12`: the growth inhibition in assay [1] is 10.2%; in assay [2], 7%; in assay [3], 32.6%; in assay [4], 6.2%; in assay [5] it was 20.1%; in assay [6] it was 30.3%.
As for `CCOc1ccc(N2C(=O)NC3(c4ccccc4)N(C)C(=O)N(C)C23c2ccccc2)cc1` (stereo unspecified), the growth inhibition was -2.7% in assay [1]; -7.95% in assay [2]; 13.8% in assay [3]; 1.3% in assay [4]; 17.1% in assay [5]; -16.8% in assay [6].
Turning to `CCC1(C)C=Cc2c(cc(OC)c3c(=O)c4ccccc4n(C)c23)O1` (stereo unspecified), the growth inhibition was -21.8% in assay [1]; -27.4% in assay [2]; -33.8% in assay [3]; -19.6% in assay [4]; 4.05% in assay [5]; -26.4% in assay [6].
For the compound `Clc1ccc(OCc2nnc3n2N=C(c2ccccc2)CS3)cc1`, the growth inhibition in assay [1] was 36.5%; in assay [2], 7.1%; in assay [3] it was 15.9%; in assay [4] it was 36.2%; in assay [5] it was 23.5%; in assay [6] it was 15.9%.
In the case of `NC(CCCCCCCCCCP(=O)(O)O)C(=O)O` (stereo unspecified), the growth inhibition in assay [1] is -39.6%; in assay [2], -41.5%; in assay [3], -76.4%; in assay [4], -12.1%; in assay [5], -19.6%; in assay [6], -18.6%.
With `CC1=C(C)CC2(CC1)C(=O)C1(CCC(C)=C(C)C1)C2=O` (stereo unspecified), the growth inhibition was 25.2% in assay [1]; 0.7% in assay [2]; -2.8% in assay [3]; 14.1% in assay [4]; 17% in assay [5]; 15.6% in assay [6].
With `O=c1cn[nH]c2c(Br)cc(Br)cc12`, the growth inhibition is 12% in assay [1]; -0.3% in assay [2]; -1.6% in assay [3]; 2.65% in assay [4]; -9.9% in assay [5]; 16.4% in assay [6].
Take `CS(=O)(=O)OC1CCCS(=O)(=O)c2ccccc21` (stereo unspecified): the growth inhibition is -12.9% in assay [1]; -12.8% in assay [2]; 3.65% in assay [3]; -46.9% in assay [4]; -1% in assay [5]; -6.45% in assay [6].
In the case of `CC(=O)OC/C=C(C)/C=C/C=C(C)/C=C/C1=C(C)CCCC1(C)C`, the growth inhibition in assay [1] was -15.4%; in assay [2], -34%; in assay [3] it was -20.3%; in assay [4] it was -2.25%; in assay [5], 12.5%; in assay [6] it was -55%.
Regarding `O=C1OCCC1n1cc(F)c(=O)[nH]c1=O` (stereo unspecified), the growth inhibition in assay [1] was 3.15%; in assay [2], -5.3%; in assay [3], -3.45%; in assay [4], -39%; in assay [5], -20.2%; in assay [6], -2%.
`CCCCCOC(=S)S`: the growth inhibition in assay [1] is -2.6%; in assay [2], 11.8%; in assay [3], 32.7%; in assay [4], -12.1%; in assay [5], 13.4%; in assay [6], 29.9%.
Regarding `O=C1CSC(=O)N1`, the growth inhibition is -24.3% in assay [1]; -14.4% in assay [2]; -0.2% in assay [3]; -32.8% in assay [4]; -38% in assay [5]; -41.5% in assay [6].
As for `CC(O)CCNC(=O)c1ccccc1` (stereo unspecified), the growth inhibition in assay [1] is -10.4%; in assay [2], -16.2%; in assay [3], -11.3%; in assay [4], -25.8%; in assay [5] it was -13.3%; in assay [6], -5%.
`C=C1C(=O)OC2C1C(OC(=O)/C(=C/CO)CO)CC1(CO1)C1CC=C(C)C21` (stereo unspecified): the growth inhibition in assay [1] is 32.2%; in assay [2], 8.05%; in assay [3] it was 19.8%; in assay [4] it was -2.15%; in assay [5], -1.95%; in assay [6] it was 9.6%.
For the compound `COC(=O)n1oc2c(Br)cc(Br)cc2c1=O`, the growth inhibition was -4.15% in assay [1]; -10.4% in assay [2]; 1.45% in assay [3]; -6.85% in assay [4]; -0.2% in assay [5]; 0.8% in assay [6].
Turning to `Cc1nc(C)c(C(=O)NNC(=O)C[n+]2ccccc2)cc1C(=O)NNC(=O)C[n+]1ccccc1`, the growth inhibition is -27.6% in assay [1]; -4.15% in assay [2]; -11.4% in assay [3]; 11.7% in assay [4]; -12.4% in assay [5]; -25.1% in assay [6].
Turning to `CN(C)C(=S)S(=O)(=O)c1ccc([N+](=O)[O-])cc1`, the growth inhibition in assay [1] was 26.8%; in assay [2], 14.7%; in assay [3], 23.6%; in assay [4] it was -7.4%; in assay [5], 31.6%; in assay [6], 92.3% (active).
Turning to `CC1=CN2C(c3ccc(Cl)cc3)=NON(c3ccc(C)cn3)C2C=C1` (stereo unspecified), the growth inhibition in assay [1] is -21.6%; in assay [2], -4.75%; in assay [3], 0.65%; in assay [4], -50.8%; in assay [5], 5.25%; in assay [6], 8.35%.
Take `Cc1cc(CN(C)C)cc(C(C)C)c1O`: the growth inhibition in assay [1] was 1.85%; in assay [2], -0.9%; in assay [3], -12%; in assay [4], 34.1%; in assay [5] it was 12.8%; in assay [6] it was -3.95%.
On to `O=C(O)C1NCCC1Oc1ccccc1` (stereo unspecified), for which the growth inhibition in assay [1] was -3.9%; in assay [2], -3.7%; in assay [3], -16%; in assay [4], -12.8%; in assay [5] it was -1.5%; in assay [6] it was 2.65%.
Turning to `CC(C)CCc1c(N)nc(N)[nH]c1=O`, the growth inhibition is 6.8% in assay [1]; -13.6% in assay [2]; -8.6% in assay [3]; -42% in assay [4]; 1% in assay [5]; 3.75% in assay [6].
